SRC3 TRFRET art: counter-screen for PPARgamma SRC-3 recruitment agonists: TR-FRET artefact. PPARgamma/SRC-3 format; stronger effect = higher value. TR-FRET ratio at 8 µM. 0.39% of 99,000 active. AID 1048
SRC2 TRFRET art: flags TR-FRET format artefacts in PPARgamma SRC-2 recruitment agonist screen; AID 1049; TR-FRET ratio at 8 µM; 0.4% of 200,000 active; TR-FRET artefact counter-screen; stronger effect = higher value
PPARg SRC-2 ag: agonists of SRC-2 recruitment by human PPARgamma; PPARgamma LBD-SRC-2 recruitment, biochemical; activation, % at 8 µM; 0.34% of 200,000 active; AID 1032; in the data active = activation above about 22%
Target sequence (P37231 whole entry, looked up, the tested form may be a part): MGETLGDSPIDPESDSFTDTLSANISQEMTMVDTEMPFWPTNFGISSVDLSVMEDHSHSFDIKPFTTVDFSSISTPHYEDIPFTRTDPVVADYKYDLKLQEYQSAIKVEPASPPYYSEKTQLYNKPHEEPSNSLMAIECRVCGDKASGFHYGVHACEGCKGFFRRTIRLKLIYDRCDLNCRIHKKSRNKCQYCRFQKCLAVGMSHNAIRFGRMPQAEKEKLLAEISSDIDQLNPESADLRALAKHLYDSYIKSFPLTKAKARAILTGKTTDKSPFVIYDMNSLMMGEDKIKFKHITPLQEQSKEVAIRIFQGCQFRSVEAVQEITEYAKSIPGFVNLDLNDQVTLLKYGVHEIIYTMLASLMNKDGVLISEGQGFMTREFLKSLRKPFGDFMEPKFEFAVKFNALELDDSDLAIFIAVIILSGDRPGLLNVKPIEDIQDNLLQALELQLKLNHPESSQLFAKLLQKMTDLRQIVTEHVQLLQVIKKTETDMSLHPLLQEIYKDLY
PPARg SRC1 recr: PPARgamma-driven SRC-1 recruitment agonism; activation, % at 8 µM; AID 631; PPARgamma-SRC-1 coactivator recruitment biochemical assay; 0.41% of 200,000 active; P37231; in the data active = activation above about 19%
PPARg SRC-3 ag: promotes SRC-3 coactivator recruitment by human PPARgamma | AID 731 | P37231 | 0.26% of 200,000 active | biochemical PPARgamma/SRC-3 coactivator recruitment assay | activation, % at 8 µM; in the data active = activation above about 23%
SRC1 TRFRET art: TR-FRET artefact, counter-screen to PPARgamma/SRC-1 agonist assay; TR-FRET detection artefact counter-screen, emission ratio; stronger effect = higher value; TR-FRET ratio at 8 µM; 0.34% of 99,000 active; AID 1051; in the data active = TR-FRET ratio above about 2300
Large screens that a line does not name were inactive. Rows were chosen to be rich in hits. Some 0.9% of all compounds tested hit in one or more screens of this group. Rule as the data show it, unless noted: active = TR-FRET ratio above about 2000; inactive = the rest.

O=C(c1cc(-c2cccs2)nc2ccccc12)N1CCN(S(=O)(=O)c2cccc(F)c2)CC1	SRC2 TRFRET art 2309 (no result: SRC3 TRFRET art, SRC1 TRFRET art)
Cc1[nH]c2ccccc2c1C(=O)C(=O)NCCOc1ccccc1	PPARg SRC-2 ag 23.9
O=C(CCCCCn1c(=S)[nH]c2ccc(N3CCOCC3)cc2c1=O)NCc1ccc(Cl)cc1	SRC3 TRFRET art 2786
S=C(Nc1ccc2nsnc2c1)NC1CCCCC1	SRC1 TRFRET art 2457
Cc1cc(C)c(C#N)c(SCc2cc3c(cc2Cl)OCO3)n1	SRC2 TRFRET art 2388, PPARg SRC-2 ag 56.1 (no result: SRC3 TRFRET art, SRC1 TRFRET art)
O=C(Nc1nc(-c2ccc(S(=O)(=O)N3CCCCCC3)cc2)cs1)c1cccs1	SRC2 TRFRET art 2280, PPARg SRC1 recr 21.8 (no result: SRC3 TRFRET art, SRC1 TRFRET art)
CC(C)(C)NC(=O)CSc1nnc(-c2ccco2)n1Cc1ccco1	SRC2 TRFRET art 2029
CC(C)C(C)(C#N)NC(=O)CSc1nnc(-c2ccncc2)n1Cc1ccccc1 (stereo not drawn)	none (no result: SRC3 TRFRET art, SRC1 TRFRET art)
COc1ccccc1/C=N/NC(=O)c1ccc(Br)cc1	SRC1 TRFRET art 2364
CC1CCCCN1CC(=O)c1c(N)n(Cc2ccccc2)c(=O)n(C)c1=O (stereo not drawn)	none
O=C(N/N=C/c1ccco1)c1ccc(NC(=O)c2ccccc2Cl)cc1	SRC2 TRFRET art 1979
Cn1c(N)c(C(=O)COC(=O)CSc2ccc(Cl)cc2)c(=O)n(C)c1=O	none
O=C(/C=C/c1ccncc1)c1ccc(NC(=O)c2ccccc2F)cc1	none
COc1cccc(C2C(C(=O)c3ccco3)=C(O)C(=O)N2CCN(C)C)c1OC (stereo not drawn)	none
Cc1noc(C)c1COC(=O)C(c1ccccc1)c1ccccc1	none
COc1ccc(N2Cc3ccccc3C2=NC(=O)c2cncc(Br)c2)cc1	none
CCOC(=O)c1cnc2ccccc2c1Nc1cc(C(=O)O)ccc1C	none
O=C1OCCN1C(=O)[C@H]1[C@H](c2ccc(Cl)cc2)C(c2cccc(Cl)c2)=NN1c1ccccc1	SRC3 TRFRET art 2817, SRC2 TRFRET art 2617, SRC1 TRFRET art 3296
OCC1(CC2CCCCO2)CCN(Cc2cccc(O)c2)CC1 (stereo not drawn)	none
Cc1sc2nc3c(SC(C)C(=O)O)cc(C(=O)c4ccccc4O)cn3c(=O)c2c1C (stereo not drawn)	PPARg SRC-3 ag 33
Cc1ccc(C(=O)NC(=O)CSc2ncccc2C(=O)O)cc1	none
O=C1OCCC1Sc1nnc(-c2ccc(Br)cc2)o1 (stereo not drawn)	PPARg SRC-2 ag 24 (no result: SRC3 TRFRET art, SRC1 TRFRET art)
O=C(O)CCCC(=O)Nc1cc([N+](=O)[O-])ccc1O	PPARg SRC1 recr 21.7
CCCCNC(=O)c1ccc2c(SCC(=O)O)c3c(nc2c1)CCCC3	none
CCc1cc2cc(C(=O)Nc3ccc(C)cc3)sc2s1	PPARg SRC-2 ag 23.8 (no result: SRC3 TRFRET art, SRC1 TRFRET art)
N#Cc1cc2c(nc1SCc1ccccc1)CCC2	PPARg SRC1 recr 85 (no result: SRC3 TRFRET art, SRC1 TRFRET art)
Cc1ccccc1CC1(CO)CCCN(Cc2nc(-c3cccs3)oc2C)C1 (stereo not drawn)	none
NS(=O)(=O)c1ccc(CNC(=S)Nc2ccc(F)c(Cl)c2)cc1	none
COc1cc(C(=O)NCCCNc2nc3cc(C)c(C)cc3cc2C#N)cc(OC)c1OC	none
COc1cccc(-c2csc(N3CCN(C(=S)Nc4ccccc4OC)CC3)n2)c1	SRC2 TRFRET art 2307 (no result: SRC3 TRFRET art, SRC1 TRFRET art)
Clc1ccc(-c2nnc3sc(-c4ccc(Br)o4)nn23)cc1	PPARg SRC-3 ag 28 (no result: SRC3 TRFRET art, SRC1 TRFRET art)
COc1cc(/C=N/NC(=O)CN2CCCCC2)ccc1OCc1ccc(Br)cc1	none
c1ccc2c(c1)CC/C2=N/Nc1nc2ccccc2[nH]1	PPARg SRC1 recr 22
COc1ccc(S(=O)(=O)N2CCOCC2)cc1NC(=O)c1ccccc1-c1ccc(C(F)(F)F)cc1	none
CCN(CC)S(=O)(=O)c1ccc(N2CCOCC2)c(NC(=O)c2cc(-c3ccccn3)nc3ccccc23)c1	SRC3 TRFRET art 2191, SRC1 TRFRET art 2421
CSc1ccccc1NC(=O)c1cc(-c2cccnc2)nc2ccc(Br)cc12	SRC3 TRFRET art 2157
O=C1c2ccccc2C(=O)C1c1ccc(O)cc1	PPARg SRC1 recr 21.3
Cc1onc(-c2ccccc2)c1C(=O)Nc1nc(-c2ccccc2)cs1	SRC2 TRFRET art 2194 (no result: SRC3 TRFRET art, SRC1 TRFRET art)
O=C(c1cc(-c2ccccn2)nc2c(Cl)cccc12)N1CCN(C(=O)C2CCCO2)CC1 (stereo not drawn)	none (no result: SRC3 TRFRET art, SRC1 TRFRET art)
Cc1ccc(-c2csc(NC(=O)c3cccc(S(=O)(=O)N4CCN(C)CC4)c3)n2)cc1	none
CC(=O)c1cccc(NC(=O)c2cc3ccccn3n2)c1	PPARg SRC-2 ag 24 (no result: SRC3 TRFRET art, SRC1 TRFRET art)
CCOc1cc(N2CCOCC2)c(OCC)cc1NC(=O)CSc1ncn[nH]1	none
O=c1c2cccnc2[nH]c(=S)n1Cc1ccccc1	none
N#Cc1ccccc1NC(=O)c1ccccc1OCC(=O)Nc1ccc2c(c1)oc1ccccc12	SRC2 TRFRET art 2662 (no result: SRC3 TRFRET art, SRC1 TRFRET art)
COc1ccccc1-c1ccc(=O)n(CC(=O)NC2CCc3ccccc32)n1 (stereo not drawn)	none
Cn1c(=O)c2c(ncn2CCNC2=NCCCCC2)n(C)c1=O	PPARg SRC-2 ag 38
CCN(CC)c1ccc(NC(=O)c2ccccc2)cc1S(=O)(=O)Nc1ccccc1OC	SRC3 TRFRET art 2080
C=CCNC(=S)Nc1ccc2nsnc2c1	SRC1 TRFRET art 2407
c1ccc(-c2oc3ncnc(NCCCN4CCOCC4)c3c2-c2ccccc2)cc1	PPARg SRC1 recr 24 (no result: SRC3 TRFRET art, SRC1 TRFRET art)
CCOc1ccc(-n2nc3c(=O)[nH]nc(C)c3c2C)cc1	none
COc1ccc(-c2csc(N(CCCN(C)C)C(=O)c3cccs3)n2)cc1	none
Cc1ccc(S(=O)(=O)NCc2ccc(C(=O)NCCCN3CCC(Cc4ccccc4)CC3)cc2)cc1	none
CCN(CC)S(=O)(=O)c1ccc(NC(=O)c2cc(-c3cccs3)nc3ccccc23)cc1	none
Cc1ccc2c(ccc(=S)n2C)c1	SRC3 TRFRET art 2121
CC(C)NC(=O)NC(=O)COC(=O)c1ccccc1F	none
COc1ccc(C2C(C(=O)c3cccs3)=C(O)C(=O)N2c2nnc(C)s2)cc1OC (stereo not drawn)	none (no result: SRC3 TRFRET art, SRC1 TRFRET art)
Cn1cccc1-c1nc2ccc(NC(=O)c3ccccc3)cc2[nH]1	PPARg SRC-2 ag 26.0 (no result: SRC3 TRFRET art, SRC1 TRFRET art)
C/C(N)=C(/C#N)C(=O)CSc1nnc(Nc2cccc(C)c2C)s1	none (no result: SRC3 TRFRET art, SRC1 TRFRET art)
O=C(c1ccc(F)cc1)C1CCN(S(=O)(=O)c2ccccc2)CC1	none
O=C(Nc1nc(-c2ccccc2)nc2ccccc12)c1ccc(F)cc1	SRC3 TRFRET art 2774, PPARg SRC-3 ag 34
COc1cccc(C2C(C(=O)c3ccc(C)o3)=C(O)C(=O)N2CCCN(C)C)c1 (stereo not drawn)	none (no result: SRC3 TRFRET art, SRC1 TRFRET art)
COc1ccc(OCC(=O)Nc2cc(-c3nn(C)c(=O)c4ccccc34)ccc2OC)cc1	PPARg SRC1 recr 38 (no result: SRC3 TRFRET art, SRC1 TRFRET art)
CCOC(=O)c1sc2nc3c(SCC(=O)O)cc(C(=O)c4ccccc4O)cn3c(=O)c2c1C	none
CC(C)C(C)(C#N)NC(=O)CSc1nc2scc(-c3ccco3)c2c(=O)n1-c1ccccc1 (stereo not drawn)	SRC2 TRFRET art 2013 (no result: SRC3 TRFRET art, SRC1 TRFRET art)
